Experiment [1] can be described thus: ATG_TAL_CIS: Attagene CIS-FACTORIAL HepG2 Assay for human TAL Basal Promoter (AID 2282966; active = hit-call score of the fitted dose curve at least 0.9, where 1 is the maximum; inactive = score below 0.9;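 also: background control endpoint measuring basal TAL promoter reporter mRNA not a specific factor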). The conditions noted are these: HepG2 Attagene cis-factorial TAL promoter reporter; actives raise or lower the signal. In outline:
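HepG2, transient MRTU transfection, 24 h compound exposure; RNA → oligo(dT) RT → PCR → 6-FAM primer extension → HpaI digest → CE fluorescence. Bidirectional curve fit vs DMSO. Background-control readout.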

Experiment [2] can be described thus: ATG_TGFb_CIS: Attagene CIS-FACTORIAL HepG2 Assay for human Transforming Growth Factor (TGF) (AID 2282967; active = hit-call score of the fitted dose curve at least 0.9, where 1 is the maximum; inactive = score below 0.9). The conditions noted are these: HepG2 Attagene CIS TGFb reporter, mRNA transcription; actives raise or lower the signal. Put shortly:
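HepG2 cells transiently transfected with cis-promoter-driven multiple reporter units measure endogenous TF activity; reporter mRNA quantified at 24 h by RT-PCR, FAM labeling, HpaI digestion and capillary electrophoresis. Bidirectional fit vs DMSO.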

For experiment [3], the target named is Nuclear receptor subfamily 1 group I member 3 (Homo sapiens) (UniProt Q14994). Description: ATG_CAR_TRANS: Attagene TRANS-FACTORIAL HepG2 Assay for human Constitutive Androstane Receptor (CAR) (AID 2282969).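 Also: activators raise reporter mRNA above DMSO so AC50 marks induction.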 The conditions noted are these: HepG2 Attagene TRANS-FACTORIAL CAR reporter. Put shortly: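 Signal is reporter mRNA induction relative to DMSO, measured 24 h after dosing by RT-PCR with fluorescent primer extension and capillary electrophoresis. Human HepG2 liver cells carried transiently transfected chimeric NR-Gal4/GAL4-UAS reporter constructs.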
Nuclear receptor subfamily 1 group I member 3 (Homo sapiens), sequence (Q14994 whole entry, looked up, the tested form may be a part): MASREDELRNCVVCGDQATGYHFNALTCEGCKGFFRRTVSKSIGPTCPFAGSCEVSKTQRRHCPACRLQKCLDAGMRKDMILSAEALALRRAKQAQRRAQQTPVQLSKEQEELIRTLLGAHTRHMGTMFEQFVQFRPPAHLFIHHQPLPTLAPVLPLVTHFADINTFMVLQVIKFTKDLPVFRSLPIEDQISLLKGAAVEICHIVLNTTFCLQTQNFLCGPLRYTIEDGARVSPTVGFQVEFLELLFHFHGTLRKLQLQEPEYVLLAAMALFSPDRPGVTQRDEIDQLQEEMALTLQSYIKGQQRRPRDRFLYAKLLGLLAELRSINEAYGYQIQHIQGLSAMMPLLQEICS

Experiment [4] deals with X-box-binding protein 1 (Homo sapiens) (UniProt P17861). The experiment can be described thus: ATG_Xbp1_CIS: Attagene CIS-FACTORIAL HepG2 Assay for human X-box Binding Protein 1 (XBP1) (AID 2282972; active = hit-call score of the fitted dose curve at least 0.9, where 1 is the maximum; inactive = score below 0.9). The conditions noted are these: HepG2 XBP1 cis-element reporter, Attagene multiplex; actives raise or lower the signal. Put shortly: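 Reporter transcripts were quantified by RT-PCR with fluorescent primer extension and capillary electrophoresis after 24 h chemical exposure. Cells: transiently transfected HepG2 carrying cis-regulated reporter constructs; data fitted bidirectionally relative to DMSO.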
X-box-binding protein 1 (Homo sapiens), sequence (P17861 whole entry, looked up): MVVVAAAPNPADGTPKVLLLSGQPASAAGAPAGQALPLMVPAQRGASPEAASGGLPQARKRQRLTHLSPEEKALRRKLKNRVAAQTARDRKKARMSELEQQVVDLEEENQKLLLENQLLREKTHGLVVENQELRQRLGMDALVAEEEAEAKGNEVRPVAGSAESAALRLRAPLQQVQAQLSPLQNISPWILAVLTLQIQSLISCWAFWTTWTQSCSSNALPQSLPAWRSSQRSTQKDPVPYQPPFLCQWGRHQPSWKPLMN

Experiment [5] deals with Glucocorticoid receptor (Homo sapiens) (UniProt P04150). The experiment can be described thus: ATG_GR_TRANS: Attagene TRANS-FACTORIAL HepG2 Assay for human Glucocorticoid Receptor (GR) (AID 2282978).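 Also: activators score as hits since higher reporter transcript over DMSO is fitted.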 The conditions noted are these: HepG2 Attagene TRANS GR reporter, mRNA transcription. In outline: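 Transiently transfected HepG2 cells express chimeric NR-GAL4 proteins acting on GAL4-UAS reporter units. Compounds are applied for 24 h. mRNA induction over DMSO is measured by capillary electrophoresis.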
Glucocorticoid receptor (Homo sapiens), sequence (P04150 whole entry, looked up, the tested form may be a part): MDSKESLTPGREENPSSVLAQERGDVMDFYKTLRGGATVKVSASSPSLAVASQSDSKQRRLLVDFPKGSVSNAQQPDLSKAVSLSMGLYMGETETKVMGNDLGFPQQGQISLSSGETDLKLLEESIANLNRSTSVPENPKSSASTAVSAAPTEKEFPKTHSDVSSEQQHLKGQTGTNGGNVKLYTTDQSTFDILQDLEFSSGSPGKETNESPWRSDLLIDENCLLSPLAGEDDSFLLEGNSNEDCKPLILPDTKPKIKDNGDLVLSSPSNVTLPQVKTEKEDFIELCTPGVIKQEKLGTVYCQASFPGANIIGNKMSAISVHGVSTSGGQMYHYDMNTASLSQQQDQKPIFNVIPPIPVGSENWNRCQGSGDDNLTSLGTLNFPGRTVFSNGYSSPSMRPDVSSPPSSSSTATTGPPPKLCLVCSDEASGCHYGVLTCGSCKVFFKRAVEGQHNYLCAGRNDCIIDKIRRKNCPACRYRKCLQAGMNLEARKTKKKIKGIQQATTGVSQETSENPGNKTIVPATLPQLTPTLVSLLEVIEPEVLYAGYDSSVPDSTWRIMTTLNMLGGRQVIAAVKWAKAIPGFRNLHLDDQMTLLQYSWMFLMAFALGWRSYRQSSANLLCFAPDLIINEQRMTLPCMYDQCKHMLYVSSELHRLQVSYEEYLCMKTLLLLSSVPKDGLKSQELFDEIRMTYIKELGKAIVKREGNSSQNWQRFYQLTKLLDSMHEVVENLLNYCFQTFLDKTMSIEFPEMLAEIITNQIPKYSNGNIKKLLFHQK

Experiment [6] concerns the target Bile acid receptor (Homo sapiens) (UniProt Q96RI1). Description: ATG_FXR_TRANS: Attagene TRANS-FACTORIAL HepG2 Assay for Farnesoid X Receptor (FXR) (AID 2282979).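 Also: hits raise reporter mRNA above DMSO so AC50 marks FXR activation.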 The conditions noted are these: HepG2 Attagene TRANS FXR-GAL4 reporter transcription. Put shortly:
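Read-out: fluorescent reporter transcripts quantified by capillary electrophoresis after RT-PCR of total RNA. Source cells were HepG2 transiently carrying chimeric NR-GAL4 plus GAL4-UAS reporter units, dosed 24 h. Activity fitted upward relative to DMSO baseline.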

Experiment [7] can be described thus: ATG_M_06_TRANS: Attagene TRANS-FACTORIAL HepG2 Assay for M06 Transcription Factor (Internal Marker) (AID 2282983). The conditions noted are these: HepG2 Attagene TRANS M06 internal marker reporter. In outline: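 Read-out: fluorescent reporter cDNA fragments resolved by capillary electrophoresis after RT-PCR and HpaI cut. Source cells were HepG2 carrying transfected multi-reporter GAL4 constructs, dosed 24 h. Increase over DMSO control analysed.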

A short description of experiment [8]: ATG_M_32_TRANS: Attagene TRANS-FACTORIAL HepG2 Assay for M32 Transcription Factor (Internal Marker) (AID 2282984).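 Also: transcript level of a background control reporter unit measured by RT-PCR and capillary electrophoresis.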 The conditions noted are these: HepG2 Attagene TRANS M32 internal marker reporter. Put shortly: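 Internal background reporter in transfected HepG2: after 24 h chemical exposure, RNA reverse-transcribed, reporter cDNA amplified, fluorescently labelled and HpaI-cut, then sized by capillary electrophoresis. Gain of signal fitted against DMSO control.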

The target in experiment [9] is Transcriptional activator Myb (Homo sapiens) (UniProt P10242). Description: ATG_Myb_CIS: Attagene CIS-FACTORIAL HepG2 Assay for human Myeloblastosis (Myb) Proto-Oncogene Transcription Factor (AID 2282986; active = hit-call score of the fitted dose curve at least 0.9, where 1 is the maximum; inactive = score below 0.9). The conditions noted are these: HepG2 Attagene CIS-FACTORIAL Myb reporter transcription; actives raise or lower the signal. Put shortly: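 Using HepG2 liver cells bearing transiently transfected cis-promoter reporter constructs, the assay measures induction or loss of reporter mRNA after 24 hours of dosing. Detection used fluorescently labeled RT-PCR products separated by capillary electrophoresis.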

Experiment [10] has as its target Nuclear respiratory factor 1 (Homo sapiens) (UniProt Q16656). Description: ATG_NRF1_CIS: Attagene CIS-FACTORIAL HepG2 Assay for human Nuclear Respiratory Factor 1 (NRF1) Orphan Gene (AID 2282987; active = hit-call score of the fitted dose curve at least 0.9, where 1 is the maximum; inactive = score below 0.9). The conditions noted are these: HepG2 NRF1 cis-element reporter, Attagene multiplex; actives raise or lower the signal. In outline: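 Reporter mRNA induction or loss in HepG2 cells after 24 h dosing; cis-regulated reporter constructs report endogenous transcription-factor activity. Quantified by RT-PCR/capillary electrophoresis fluorescence, DMSO-referenced.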

Experiment [11] has as its target Estrogen receptor (Homo sapiens) (UniProt P03372). Description: ATG_ERa_TRANS: Attagene TRANS-FACTORIAL HepG2 Assay for human Estrogen Receptor alpha (ERa) (AID 2282970). The conditions noted are these: HepG2 Attagene TRANS ERa GAL4 reporter, mRNA. In outline:
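Reporter mRNA induction after 24 hours, detected by fluorescent RT-PCR and capillary electrophoresis, gives the read-out. Cells are HepG2 transiently transfected with GAL4-UAS reporter transcription units responding to chimeric NR-Gal4. Activity is taken as gain of signal over DMSO baseline.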

The target in experiment [12] is Steroid hormone receptor ERR1 (Homo sapiens) (UniProt P11474). The experiment can be described thus: ATG_ERRa_TRANS: Attagene TRANS-FACTORIAL HepG2 Assay for human Estrogen-Related Receptor alpha (ERRa) (AID 2282971). The conditions noted are these: HepG2 Attagene TRANS reporter, ERRa transactivation. In outline:
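Transfected HepG2, 24 h dosing, ERRa-Gal4 chimera driving GAL4-UAS reporter. Readout: reporter mRNA via RT-PCR plus capillary electrophoresis (fluorescence). Positive direction vs DMSO control.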

Experiment [13] in a line: ATG_M_19_TRANS: Attagene TRANS-FACTORIAL HepG2 Assay for M19 Transcription Factor (Internal Marker) (AID 2282974). The conditions noted are these: HepG2 Attagene TRANS-FACTORIAL M19 internal marker reporter. Put shortly:
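Multiplexed TRANS format: HepG2 liver cells bearing transient GAL4-UAS reporter units, chemical treatment 24 h, reporter transcripts quantified by RT-PCR plus capillary electrophoresis. DMSO defines baseline.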

The target in experiment [14] is Oxysterols receptor LXR-alpha (Homo sapiens) (UniProt Q13133). The experiment can be described thus: ATG_LXRa_TRANS: Attagene TRANS-FACTORIAL HepG2 Assay for human Liver X Receptor alpha (LXRa) (AID 2282980). The conditions noted are these: HepG2 Attagene TRANS reporter, LXRa transactivation. Put shortly:
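Read-out: reporter transcript levels by RT-PCR plus capillary electrophoresis, fluorescence intensity. Transiently transfected HepG2, exogenous NR-GAL4 chimera, GAL4-UAS reporters; 24 h compound exposure. Activity = increase over DMSO negative control.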

Experiment [15] deals with Oxysterols receptor LXR-beta (Homo sapiens) (UniProt P55055). The experiment can be described thus: ATG_LXRb_TRANS: Attagene TRANS-FACTORIAL HepG2 Assay for human Liver X Receptor beta (LXRb) (AID 2282981). The conditions noted are these: HepG2 Attagene TRANS GAL4-LXRb reporter, mRNA. Put shortly: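 After 24 h chemical treatment of transfected HepG2 cells carrying exogenous NR-Gal4 chimeras, reporter mRNA was quantified by fluorescent RT-PCR and capillary electrophoresis; activity taken as increase over DMSO controls.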
Oxysterols receptor LXR-beta (Homo sapiens), sequence (P55055 whole entry, looked up, the tested form may be a part): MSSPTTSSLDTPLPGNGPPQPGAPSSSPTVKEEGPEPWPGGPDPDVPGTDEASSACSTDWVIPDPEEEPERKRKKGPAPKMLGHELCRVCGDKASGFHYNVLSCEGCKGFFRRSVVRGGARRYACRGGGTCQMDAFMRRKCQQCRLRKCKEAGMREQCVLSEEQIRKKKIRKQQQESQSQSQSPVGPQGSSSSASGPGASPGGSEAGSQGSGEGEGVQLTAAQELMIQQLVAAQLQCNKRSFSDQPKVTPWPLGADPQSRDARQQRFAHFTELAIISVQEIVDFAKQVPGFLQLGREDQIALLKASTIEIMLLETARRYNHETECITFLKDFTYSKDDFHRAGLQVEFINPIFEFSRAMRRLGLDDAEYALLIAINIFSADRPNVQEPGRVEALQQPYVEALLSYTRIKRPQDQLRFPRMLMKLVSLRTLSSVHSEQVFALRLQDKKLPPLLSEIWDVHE

The target of experiment [16] is Hepatocyte nuclear factor 4-alpha (Homo sapiens) (UniProt P41235). The experiment can be described thus: ATG_HNF4a_TRANS: Attagene TRANS-FACTORIAL HepG2 Assay for human Hepatocyte Nuclear Factor 4 alpha (HNF4a) (AID 2282982). The conditions noted are these: HepG2 HNF4a transactivation reporter, mRNA readout. In outline:
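Activity of an exogenous HNF4a–Gal4 fusion scored as induced GAL4-UAS reporter transcripts after 24 h chemical exposure of transfected human HepG2 cells. Read-out via RT-PCR with 6-FAM labelling and capillary electrophoresis; rise over DMSO baseline.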

For experiment [17], the target named is Nuclear receptor subfamily 4 group A member 2 (Homo sapiens) (UniProt P43354). Description: ATG_NURR1_TRANS: Attagene TRANS-FACTORIAL HepG2 Assay for human Nuclear Receptor Related Protein 1 (NURR1) (AID 2282985). The conditions noted are these: HepG2 Attagene TRANS reporter, mRNA readout. Put shortly: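 Reporter transcript induction, measured by RT-PCR with fluorescent labelling, HpaI digestion and capillary electrophoresis, after 24 hr dosing of human HepG2 cells transiently expressing an exogenous NR-Gal4 fusion with GAL4-UAS-driven reporters; DMSO as baseline.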
Nuclear receptor subfamily 4 group A member 2 (Homo sapiens), sequence (P43354 whole entry, looked up, the tested form may be a part): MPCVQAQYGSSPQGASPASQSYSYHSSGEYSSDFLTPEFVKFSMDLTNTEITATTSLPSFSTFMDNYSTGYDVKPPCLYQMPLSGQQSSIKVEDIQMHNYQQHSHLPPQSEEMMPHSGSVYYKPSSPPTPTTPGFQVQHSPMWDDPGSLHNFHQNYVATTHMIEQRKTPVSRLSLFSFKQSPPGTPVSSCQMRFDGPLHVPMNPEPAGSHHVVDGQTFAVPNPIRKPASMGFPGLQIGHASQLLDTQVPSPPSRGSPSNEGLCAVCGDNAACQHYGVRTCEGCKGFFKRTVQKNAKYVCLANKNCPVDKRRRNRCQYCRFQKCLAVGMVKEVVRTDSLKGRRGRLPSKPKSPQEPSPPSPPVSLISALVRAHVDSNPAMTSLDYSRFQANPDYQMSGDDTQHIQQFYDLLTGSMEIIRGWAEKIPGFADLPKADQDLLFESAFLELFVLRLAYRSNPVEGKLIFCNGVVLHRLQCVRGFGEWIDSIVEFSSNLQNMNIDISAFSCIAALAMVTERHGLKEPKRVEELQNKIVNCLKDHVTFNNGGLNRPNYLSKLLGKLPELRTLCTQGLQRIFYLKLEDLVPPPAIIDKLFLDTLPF

Experiment [18] is described as follows: ATG_GAL4_TRANS: Attagene TRANS-FACTORIAL HepG2 Assay for GAL4 (Internal Marker) (AID 2282976). The conditions noted are these: HepG2 Attagene TRANS GAL4 internal marker reporter. In outline:
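RT-PCR/capillary electrophoresis readout of reporter mRNA. HepG2, transient MRTU transfection (GAL4-UAS reporters), 24 h compound exposure. Background-control endpoint, positive direction vs DMSO baseline.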

Inconclusive results are not listed. Active and inactive are the calls of the source. The calls were made as follows, unless noted: active = hit-call score of the fitted dose curve at least 0.9, where 1 is the maximum; inconclusive = response in the unintended direction; inactive = score below 0.9.

Estrogen receptor (Homo sapiens), sequence (P03372 whole entry, looked up, the tested form may be a part): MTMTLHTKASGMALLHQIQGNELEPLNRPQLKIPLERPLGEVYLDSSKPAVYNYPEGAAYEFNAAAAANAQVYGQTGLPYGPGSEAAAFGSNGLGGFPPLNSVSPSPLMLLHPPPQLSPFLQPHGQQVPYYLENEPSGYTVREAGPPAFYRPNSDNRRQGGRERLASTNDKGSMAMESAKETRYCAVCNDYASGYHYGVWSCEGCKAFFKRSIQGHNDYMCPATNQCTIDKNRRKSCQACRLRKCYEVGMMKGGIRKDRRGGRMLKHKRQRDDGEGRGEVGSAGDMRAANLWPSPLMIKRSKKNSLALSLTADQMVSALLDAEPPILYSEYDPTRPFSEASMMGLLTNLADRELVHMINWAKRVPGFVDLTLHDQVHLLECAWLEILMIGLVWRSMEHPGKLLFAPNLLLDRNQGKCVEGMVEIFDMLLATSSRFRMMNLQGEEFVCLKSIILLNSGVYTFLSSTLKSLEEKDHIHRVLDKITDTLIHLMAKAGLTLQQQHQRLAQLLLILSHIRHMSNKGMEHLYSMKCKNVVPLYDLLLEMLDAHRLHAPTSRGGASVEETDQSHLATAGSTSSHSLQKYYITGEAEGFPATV
Nuclear respiratory factor 1 (Homo sapiens), sequence (Q16656 whole entry, looked up): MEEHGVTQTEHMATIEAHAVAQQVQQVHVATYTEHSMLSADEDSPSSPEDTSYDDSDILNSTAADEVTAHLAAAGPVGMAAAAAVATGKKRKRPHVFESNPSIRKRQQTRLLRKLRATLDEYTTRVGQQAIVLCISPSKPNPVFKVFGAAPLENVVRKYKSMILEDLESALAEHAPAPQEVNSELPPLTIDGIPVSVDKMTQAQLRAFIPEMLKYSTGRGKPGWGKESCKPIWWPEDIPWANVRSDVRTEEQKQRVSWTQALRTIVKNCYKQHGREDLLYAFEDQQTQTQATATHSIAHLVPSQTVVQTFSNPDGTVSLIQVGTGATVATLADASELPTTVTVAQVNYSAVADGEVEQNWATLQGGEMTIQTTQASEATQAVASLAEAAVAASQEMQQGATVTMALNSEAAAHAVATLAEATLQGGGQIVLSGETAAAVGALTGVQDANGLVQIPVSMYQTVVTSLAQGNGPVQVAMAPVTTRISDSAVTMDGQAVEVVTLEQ
Hepatocyte nuclear factor 4-alpha (Homo sapiens), sequence (P41235 whole entry, looked up, the tested form may be a part): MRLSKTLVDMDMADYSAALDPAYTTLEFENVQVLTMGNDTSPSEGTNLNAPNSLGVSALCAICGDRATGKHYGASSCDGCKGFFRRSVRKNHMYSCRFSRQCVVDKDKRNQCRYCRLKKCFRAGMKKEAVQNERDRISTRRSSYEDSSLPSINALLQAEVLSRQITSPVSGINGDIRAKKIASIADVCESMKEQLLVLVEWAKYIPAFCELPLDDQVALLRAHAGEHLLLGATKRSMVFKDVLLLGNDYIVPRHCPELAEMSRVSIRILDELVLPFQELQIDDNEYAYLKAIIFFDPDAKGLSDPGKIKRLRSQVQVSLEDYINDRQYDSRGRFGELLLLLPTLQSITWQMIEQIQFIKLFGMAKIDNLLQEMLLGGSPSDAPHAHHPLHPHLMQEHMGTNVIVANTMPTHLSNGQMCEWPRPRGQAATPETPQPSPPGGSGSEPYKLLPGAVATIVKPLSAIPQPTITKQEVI
Steroid hormone receptor ERR1 (Homo sapiens), sequence (P11474 whole entry, looked up, the tested form may be a part): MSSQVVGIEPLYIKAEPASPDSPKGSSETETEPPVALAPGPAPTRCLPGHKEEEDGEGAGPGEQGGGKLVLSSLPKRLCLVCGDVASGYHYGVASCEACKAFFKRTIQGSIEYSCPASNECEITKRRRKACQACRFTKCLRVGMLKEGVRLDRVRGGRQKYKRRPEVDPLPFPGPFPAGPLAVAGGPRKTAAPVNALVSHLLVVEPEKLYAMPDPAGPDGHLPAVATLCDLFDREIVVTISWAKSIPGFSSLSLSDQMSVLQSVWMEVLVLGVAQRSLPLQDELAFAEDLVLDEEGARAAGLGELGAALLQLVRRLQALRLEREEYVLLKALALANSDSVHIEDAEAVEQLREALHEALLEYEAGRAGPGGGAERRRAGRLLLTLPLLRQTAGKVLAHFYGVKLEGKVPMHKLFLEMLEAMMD
Oxysterols receptor LXR-alpha (Homo sapiens), sequence (Q13133 whole entry, looked up, the tested form may be a part): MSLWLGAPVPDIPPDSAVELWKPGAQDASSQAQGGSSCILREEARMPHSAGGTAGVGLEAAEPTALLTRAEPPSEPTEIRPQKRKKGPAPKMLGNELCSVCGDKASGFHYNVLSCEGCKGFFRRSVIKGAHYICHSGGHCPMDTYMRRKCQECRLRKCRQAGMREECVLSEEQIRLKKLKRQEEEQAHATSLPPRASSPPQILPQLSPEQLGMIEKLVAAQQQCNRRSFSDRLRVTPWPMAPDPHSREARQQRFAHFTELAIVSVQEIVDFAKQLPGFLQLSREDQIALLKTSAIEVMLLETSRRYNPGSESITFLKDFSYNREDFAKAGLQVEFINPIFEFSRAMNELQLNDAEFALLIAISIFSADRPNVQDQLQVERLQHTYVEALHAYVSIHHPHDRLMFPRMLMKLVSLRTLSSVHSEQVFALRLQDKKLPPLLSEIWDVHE

With `Cc1cccc(C)c1C`, the call in experiment [1], in experiment [2], in experiment [3], in experiment [4], in experiment [5] and in experiment [6] was inactive. The call in experiment [7], in experiment [8], in [9] and in experiment [10] was inactive.
In the case of `Nc1cc(Cl)c(O)c(Cl)c1`, the compound was classed as inactive in experiment [1], in experiment [2], in experiment [11], in experiment [12], in experiment [4] and in experiment [13]. Also, the result in experiment [14], in experiment [15], in [8], in experiment [17], in experiment [9] and in experiment [10] was inactive. For the same compound, the AC50 in experiment [16] was 100 µM (active).
Regarding `Cc1ccc(S)cc1`, the result in experiment [1], in [2], in [13], in experiment [15], in [16] and in experiment [8] was inactive. Besides, the outcome in experiment [9] and in experiment [10] was inactive. For the same compound, the AC50 was 25.4 µM (active) in [11] and 53.5 µM (active) in experiment [4].
Regarding `CC(=O)Nc1ccc(CC(=O)O)cc1`, the outcome in experiment [1], in [2], in experiment [11], in [4], in [13] and in [18] was inactive. For the same compound, the result in [5], in [14], in [15] and in [9] was inactive.
Take `O=C(O)CCSCCC(=O)O`: the result in experiment [1], in experiment [2], in [11], in [4], in [13] and in experiment [18] was inactive. Further, the result in experiment [5], in [15], in experiment [16], in experiment [8], in experiment [9] and in [10] was inactive.
Turning to `CCCCNC(=O)NS(=O)(=O)c1ccc(N)cc1`, the result in experiment [1], in experiment [2], in [12], in experiment [4], in experiment [15] and in experiment [16] was inactive. Also, the compound was classed as inactive in [7] and in experiment [9].
Consider `O=C[C@H](O)[C@H](O)[C@H](O)CO`, for which the call in experiment [1], in experiment [2], in experiment [3], in [4], in [7] and in experiment [17] was inactive. The outcome in experiment [9] and in experiment [10] was inactive.
Turning to `CCN(CC)c1ccc(C(=C2C=CC(=[N+](CC)CC)C=C2)c2ccc(S(=O)(=O)O)cc2S(=O)(=O)[O-])cc1`, the call in experiment [1], in experiment [2], in experiment [12], in [4], in experiment [13] and in experiment [5] was inactive. Also, the compound was called inactive in [14], in experiment [16], in experiment [8], in experiment [17], in experiment [9] and in experiment [10].
For the compound `O=[N+]([O-])c1cc(C(F)(F)F)ccc1Cl`, the compound was classed as inactive in experiment [1], in experiment [2], in experiment [12], in [4], in experiment [5] and in [16]. The compound was called inactive in experiment [7], in [8], in [9] and in [10].
For `O=C(O)COCCN1CCN(C(c2ccccc2)c2ccc(Cl)cc2)CC1` (stereo not drawn), the call in experiment [1], in experiment [2], in [11], in [4], in experiment [13] and in [6] was inactive. In addition, the outcome in [8] and in experiment [9] was inactive.
For the compound `COC(=O)Cc1cccc2ccccc12`, the outcome in experiment [1], in [2], in experiment [11], in [4], in experiment [5] and in [14] was inactive. In addition, the call in [7] and in experiment [9] was inactive.
On to `CC1CCC2CC1C2(C)C` (stereo not drawn), for which the result in [1], in [2], in [3], in experiment [4], in [13] and in experiment [15] was inactive. For the same compound, the outcome in [16], in [9] and in experiment [10] was inactive.
Turning to `CC1CC(OC(=O)c2ccccc2O)CC(C)(C)C1` (stereo not drawn), the AC50 was 181 µM (active) in experiment [1] and 31.1 µM (active) in experiment [14]. Further, the result in experiment [2], in [3], in [4], in experiment [13], in experiment [15] and in experiment [8] was inactive. The outcome in [9] and in [10] was inactive.

These data come from PubChem BioAssay (EPA / NIEHS).
